Source: PubChem (National Center for Advancing Translational Sciences (NCATS))
Compounds with a hit are over-represented: about 10% of the library has one in this group of screens.
NIH3T3 tox – cytotoxic compounds in NIH 3T3 cells. 94,000 tested, 4.3% active. NIH 3T3 viability, CellTiter-Glo ATP luminescence, 48-72 h. Potency, µM (top dose mostly 96.7 µM), most hits filed as inhibitors; also: nearly all actives have a fitted effect of over 55% in size
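Luminescent ATP readout (CellTiter-Glo, 10 min RT) after 48 or 72 hr compound exposure of NIH 3T3 cells seeded at 400 cells/well in 1536-well format; quantitative HTS.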
GPT2 inh – blocks human glutamate pyruvate transaminase 2. Q8TD30. Recombinant GPT2, coupled pyruvate oxidase/HRP Amplex Red fluorescence. Potency, µM (series often up to 57.7 µM), hits mostly inhibitors. 100,000 tested, 0.25% active. AID 1671188; also: nearly all actives have a fitted effect of over 60% in size
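Fluorescence read-out: pyruvate from GPT2 turnover coupled to pyruvate oxidase, HRP and Amplex Red (0.2mM ThPP, 0.2U/mL PO and HRP, 50uM Amplex final). Substrates 250uM a-KG, 2mM L-alanine; enzyme 10ng/uL; 30 min RT.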
NPR1 antag – blocks ANP-stimulated signaling of human Npr1 receptor | P16066 | HEK293 hNpr1 GloSensor cGMP, ANP-stimulated luminescence | Potency, µM (titrated, usually from 46.3 µM), usual class: inhibitors | 76,000 tested, 1.6% active | AID 1347048; calls by dose curve; also: nearly all actives have a fitted effect of over 60% in size
Target sequence (P16066 whole entry, looked up): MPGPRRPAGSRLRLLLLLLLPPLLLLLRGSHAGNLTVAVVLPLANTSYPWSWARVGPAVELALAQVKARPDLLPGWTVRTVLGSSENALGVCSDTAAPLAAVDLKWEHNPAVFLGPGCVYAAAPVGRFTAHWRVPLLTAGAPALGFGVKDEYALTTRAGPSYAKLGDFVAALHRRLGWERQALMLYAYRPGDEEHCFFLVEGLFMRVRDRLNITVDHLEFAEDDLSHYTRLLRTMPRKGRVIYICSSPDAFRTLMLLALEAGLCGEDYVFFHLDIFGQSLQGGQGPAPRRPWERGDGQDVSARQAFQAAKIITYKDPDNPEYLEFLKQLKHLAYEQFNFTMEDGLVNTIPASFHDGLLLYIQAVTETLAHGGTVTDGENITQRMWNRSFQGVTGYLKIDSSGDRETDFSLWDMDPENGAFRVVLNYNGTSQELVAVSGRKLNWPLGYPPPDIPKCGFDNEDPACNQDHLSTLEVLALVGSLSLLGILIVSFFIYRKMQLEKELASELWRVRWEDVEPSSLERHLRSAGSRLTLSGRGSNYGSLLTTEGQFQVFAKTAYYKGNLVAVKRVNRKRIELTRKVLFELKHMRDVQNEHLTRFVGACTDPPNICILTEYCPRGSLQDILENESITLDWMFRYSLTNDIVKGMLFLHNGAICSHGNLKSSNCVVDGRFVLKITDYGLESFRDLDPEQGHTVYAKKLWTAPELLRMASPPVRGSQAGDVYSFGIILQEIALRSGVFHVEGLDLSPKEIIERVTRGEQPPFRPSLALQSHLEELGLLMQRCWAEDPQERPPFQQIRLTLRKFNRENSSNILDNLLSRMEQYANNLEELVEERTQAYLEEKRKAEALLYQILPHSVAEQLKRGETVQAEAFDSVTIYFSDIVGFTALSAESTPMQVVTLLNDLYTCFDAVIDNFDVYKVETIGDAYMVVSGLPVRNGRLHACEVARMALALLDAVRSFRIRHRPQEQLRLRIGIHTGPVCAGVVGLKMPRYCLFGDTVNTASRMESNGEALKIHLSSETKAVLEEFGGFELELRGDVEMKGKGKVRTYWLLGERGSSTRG
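Compound pre-incubated 30 min at room temperature on GloSensor-loaded HEK293 cells stably carrying hNpr1 and the pGS-40F cGMP biosensor. Stimulation uses hNppA at 0.1 nM final; luminescence is taken at baseline and 20 min post-agonist.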
HEK293 tox – HEK 293 cell cytotoxicity; HEK 293 viability, ATP luminescence (CellTiter-Glo), 48-72 h; Potency, µM (titrated, usually from 115 µM), actives largely listed as inhibitors; 94,000 tested, 6.6% active; AID 1345083; also: nearly all actives have a fitted effect of over 60% in size
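ATP-coupled CellTiter-Glo luminescence served as viability read-out, recorded 10 min after reagent addition at room temperature. HEK 293 cells, 250 cells/well, had been incubated with pintool-transferred compound for 48 or 72 hr at 37 degree Celsius.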
Luciferase inh – Photinus pyralis luciferase inhibition. P08659. purified P. pyralis luciferase, luminescence, biochemical. Potency, µM (top dose mostly 115 µM), usual class: inhibitors. 76,000 tested, 2.5% active. AID 1347043; also: nearly all actives have a fitted effect of over 65% in size
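Purified 10nM P. pyralis luciferase with 10uM D-luciferin and 10uM ATP in 50mM Tris acetate pH 7.5, 10mM Mg acetate, 0.01% Tween-20, 0.05% BSA. qHTS titration; luminescence read by CCD imager.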
A number is an active result; . = inactive; ? = inconclusive; / = not tested or not shown; ! = not active in a repeat. Unless noted, calls follow the shape of the dose curve; as a rule, active = well fitted curve in the direction sought with a large enough effect; inconclusive = small, poorly fitted or top-dose-only effect, or another doubt; inactive = no such curve, though single readings can be large; an effect the other way counts as inactive or inconclusive.

SMILES | NIH3T3 tox | GPT2 inh | NPR1 antag | HEK293 tox | Luciferase inh
Cc1nc2c(c(-c3ccc(O)cc3)n1)CN(Cc1ccccc1)CCC2 | ? | . | . | ? | .
CC(C)(Oc1nn(Cc2cccc(Cl)c2)c2ccccc12)C(=O)NC1CCC(O)CC1 (centres undefined) | ? | . | . | ? | .
CN(C)C(=O)c1ccc(-c2cc3c(cn2)CN(CCc2ccccc2)CCN3)cc1 | ? | . | . | ? | .
COc1cccc(-c2ncc3c(n2)OCCN(c2ccccc2)C3=O)c1OC | 79µM | . | . | ? | ?
COCCNC(=O)c1ccc2nnc(-c3cccc(OC(F)(F)F)c3)n2c1 | . | . | / | . | /
CCN(CC)C(=O)C(C)[C@@H]1CC[C@@]2(C)Cc3sc(NC(=O)C4CC4)nc3[C@@H](C)[C@@H]2[C@H]1O (some centres undefined) | . | . | . | . | .
O=C1NC(=NC2CCCC2)C2(CCN(Cc3ccccc3)C2)N1c1cccnc1 (centres undefined) | ? | . | / | . | /
CC(=O)Nc1ccc(C(=O)NC2CCN(c3cc(-c4ccccc4)[nH]n3)CC2)cc1 | ? | . | . | . | .
Cc1nn(-c2ccc(F)cc2)c(Oc2ccccc2F)c1CCC(=O)N1CCSCC1 | ? | . | . | ? | .
COCC(=O)N1CCC(N2C(=O)c3c(c(C)nn3-c3ccccc3)C2C)CC1 (centres undefined) | 28.2µM! | / | / | . | /
COc1ccc(F)cc1-c1ncc2c(n1)OCCN(c1cccc(C(F)(F)F)c1)C2=O | 35.5µM | . | . | ? | .
CCCCNc1ncnc2c1CN(C1CCCNCC1)C(=O)CN2C (centres undefined) | . | . | / | . | /
COc1ccc(OC)c(NC(=O)C2CCN(c3cnc4nccnc4c3)CC2)c1 | ? | . | . | 40µM | .
NC(=O)c1cc[nH]c1C1CCCN(C2CCN(CCc3ccccc3)CC2)C1 (centres undefined) | . | . | . | . | .
CC(C)C[C@@H]1N[C@H](C(=O)NCc2ccc(F)cc2)Cc2c[nH]c3cccc1c23 | 40µM | . | . | 28µM | .
O=C(NC1CCCCC1)C1CCCCN1Cc1ccc(-c2ccsc2)cc1 (centres undefined) | . | . | / | 39.8µM | /
O=C(NC1CCCCC1)C1CCCN(Cc2cccc(-c3cccs3)c2)C1 (centres undefined) | 28µM | . | / | ? | /
Cc1c(F)cccc1NC(=O)Nc1cccc(-c2ccc(N3CCOCC3)nn2)c1 | . | . | ? | . | 0.631µM
CC(C)c1nc2c(c(-c3ccc(O)cc3)n1)CN([S+](=O)([O-])c1cccc(C(F)(F)F)c1)CC2 | 17.8µM | . | . | ? | .
Cc1ccc(-n2c(C3CCN(C(=O)COc4ccc(Cl)cc4)CC3)n[nH]c2=O)cc1 | 2.8µM | . | . | . | .
CCc1nc(-c2ccc(OC3CCN(C(=O)c4sc(C)nc4C)C3)cc2)no1 (centres undefined) | ? | . | . | 44.7µM | .
C[S+](=O)([O-])CCn1ncc2cc(OCc3cccc(-c4cccc(CO)c4)c3)ccc21 | ? | ? | ? | 50µM | ?
Cc1cccn2c(CC(=O)N[C@H](c3ccccn3)C3CC(O)C3)cnc12 (some centres undefined) | . | . | . | . | .
COc1ccc(CNC(=O)N2CCc3nc(-c4ccccc4)[nH]c3C2)cc1 | ? | . | / | ? | /
CCOC(=O)C1CCN(C(=O)Cc2ccc(N(Cc3cccc(F)c3)C(=O)c3ccco3)cc2)CC1 | ? | . | ? | ? | .
SMILES | NIH3T3 tox | GPT2 inh | NPR1 antag | HEK293 tox | Luciferase inh
Cc1noc(C)c1C(=O)N1Cc2ccccc2CC2(CCN(CC3CCNCC3)CC2)C1 | . | . | / | . | /
Cc1nn(-c2ccc(C(F)(F)F)cc2)c(C)c1[C@@H]1C=C[C@@H](NC(=O)c2cccs2)C1 | 28µM | . | . | ? | ?
Cc1ccc(C(=O)N2CCN(c3nnc4c(Cl)cccn34)CC2)cc1F | . | . | . | . | .
O=C1CN(C(=O)C2CCCC2)CC(O)CN1CCCc1ccccc1 (centres undefined) | . | / | / | ? | /
COc1ccc(C2Cn3cnc(C(=O)N4CCC(C(=O)NCc5ccc(F)cc5)CC4)c3CO2)cc1 (centres undefined) | . | . | . | . | .
O=C(CN1C(=O)NC(c2ccccc2Cl)C2=C1COC2=O)NCCc1ccc(Cl)cc1 (centres undefined) | ? | . | . | ? | .
CN1C(=O)C2(CCN(C(=O)c3cccc(Br)c3)C2)c2ccccc21 (centres undefined) | ? | . | . | 35µM | .
CCOC(=O)[C@H]1C[C@]2(CCCCN(CCOC(C)=O)C2=O)N(C(=O)c2ccno2)[C@H]1c1ccccc1 | ? | / | / | . | /
CC1CCCN(c2ncnc3c2CN(c2ccccc2)C(=O)N(C)C3)C1 (centres undefined) | . | . | . | . | .
CC(C)c1ccc(CC(=O)N2CCCc3ncc(C(=O)NCCc4c[nH]c5ccccc45)cc32)cc1 | 11µM | . | . | 25µM | .
Fc1ccc(-c2cc(CC3(NC4CCCCC4)COC3)no2)cc1 | . | . | . | ? | .
COc1ccccc1-c1cccc(CN2CCCC(C(=O)NCc3cccc(C(F)(F)F)c3)C2)c1 (centres undefined) | 16µM | . | / | 14µM | /
COc1ccc(CC(=O)N2CCCN(c3cc(-c4ccc(Cl)cc4)[nH]n3)CC2)cc1 | ? | ? | ? | 39.8µM | .
COC[C@@H]1OC[C@@]2(C)C3CC[C@@H](O)[C@@H](CC(=O)NCc4ccc(F)cc4)[C@]3(C)CC[C@H]2O1 (some centres undefined) | . | . | . | . | .
COc1ccc2ccc(OCc3nc(C(=O)N(C)CC4CCCO4)co3)cc2c1 (centres undefined) | ? | . | . | ? | ?
CC(C)C(=O)N1Cc2ccccc2CC2(CCCN(CC3CCNC3)C2)C1 (centres undefined) | . | . | / | ? | /
O=[S+]([O-])(CCC(F)(F)F)N1CCN(Cc2ccccc2-c2cccnc2)CC1 | ? | . | / | ? | /
COc1ccc(CCNC(=O)c2nc3cccnc3n(CC(C)C)c2=O)cc1 | 45µM | . | / | ? | /
CCCCc1cc(C[C@@H]2C[C@H](NC(=O)c3cccc(F)c3)C2(C)C)no1 | 63µM | . | ? | 63µM | .
O=C(NCCCN1CCOCC1)c1ccc(-c2ccc(N3CCCCCC3)nc2)cc1 | ? | . | . | 35µM | ?
Nc1nc(CC(=O)Nc2ccc(CCNCC(O)c3ccccc3)cc2)cs1 (centres undefined) | / | . | / | / | /
CCOC(=O)C1(Cc2ccccc2C)CCCN(C(=O)c2cc[n+]([O-])cc2)C1 (centres undefined) | . | . | . | . | .
COc1ccc(-c2cn(C)c(=O)n3cc(COc4ccc(Cl)cc4)nc23)c(C)c1 | 10µM | . | . | ? | .
CC(C)CNc1ccc2c(n1)C(C)(C(=O)NCCc1cnc[nH]1)CN(Cc1ccccc1)C2 (centres undefined) | 32µM | . | . | ? | .
O=C(NCc1cccc(C(F)(F)F)c1)C1CCCN(Cc2cccc(-c3ccc(F)cc3F)c2)C1 (centres undefined) | ? | . | / | 35µM | /
SMILES | NIH3T3 tox | GPT2 inh | NPR1 antag | HEK293 tox | Luciferase inh
COc1ccccc1-c1ccc(CN2CCCCC2C(=O)NC(C)C)cc1 (centres undefined) | ? | / | / | 79.4µM | /
COc1ccccc1-c1[nH]nc2ncc(-c3cnn(C)c3)nc12 | ? | . | . | 35µM | .
O=C1CCCN1CC1CCCN(Cc2cc(F)ccc2-n2cccn2)C1 (centres undefined) | . | . | . | . | .
Cc1noc(C)c1-c1cc(-c2ccc(CO)cc2)cn2cncc12 | ? | . | . | ? | .
Cc1ccc([S+](=O)([O-])NC2CCN(c3ccc4nnc(-c5ccccc5)n4n3)CC2)cc1 | ? | / | / | 39.8µM | /
CC(C)C1CN(C(=O)c2n[nH]c3c2CCC3)CCC(=O)N1CC1CC1 (centres undefined) | . | . | . | . | .
